PP1 inh: PP1-alpha (human) inhibition in PP5 counter-screen. purified PP1alpha, OMFP fluorescence. inhibition, % at 6.7 µM. actives 0.9% (n = 320,000). AID 2235;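 active = inhibition above the mean inhibition of all tested compounds plus 3 SD, computed separately for each screening campaign, cut at about 15% in these data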
MsrA inhibitor: bovine MsrA inhibition; purified bovine MsrA, absorbance read-out; inhibition, % at 15.5 µM; actives 0.75% (n = 360,000); in the data active = inhibition above about 4.5%
bovine MsrA act: bovine methionine sulfoxide reductase A activation | purified bovine MsrA, absorbance read-out | actives 0.3% (n = 360,000) | activation, % at 10.6 µM; in the data active = activation above about 7.5%
PP5 inh: blocks human protein phosphatase 5 activity. inhibition, % at 6.7 µM. purified PP5c, OMFP substrate fluorescence. AID 1987. actives 0.18% (n = 320,000);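 active = inhibition above the campaign's mean inhibition across all tested compounds plus 3 SD, cut at about 9.5% in these data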
Target sequence (P53041 whole entry, looked up): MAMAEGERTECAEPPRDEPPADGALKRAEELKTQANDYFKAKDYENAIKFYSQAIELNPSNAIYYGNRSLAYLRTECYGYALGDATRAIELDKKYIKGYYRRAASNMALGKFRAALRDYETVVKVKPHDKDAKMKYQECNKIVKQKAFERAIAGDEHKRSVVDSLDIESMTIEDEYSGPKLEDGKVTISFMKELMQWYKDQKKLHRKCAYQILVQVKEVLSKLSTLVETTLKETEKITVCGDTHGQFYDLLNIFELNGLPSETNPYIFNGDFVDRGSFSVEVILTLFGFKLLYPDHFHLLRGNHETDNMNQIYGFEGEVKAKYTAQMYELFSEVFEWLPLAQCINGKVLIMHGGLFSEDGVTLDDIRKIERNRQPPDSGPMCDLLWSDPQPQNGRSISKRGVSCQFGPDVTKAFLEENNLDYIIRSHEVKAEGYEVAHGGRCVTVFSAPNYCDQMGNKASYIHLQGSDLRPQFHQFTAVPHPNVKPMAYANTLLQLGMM
ZTA DNA inh: blocks Epstein-Barr virus ZTA, an EBNA-1 counter-screen; ZTA-DNA binding, fluorescence polarization; P03206; inhibition, % at 11 µM; actives 0.15% (n = 320,000); in the data active = inhibition above about 33%
EBNA-1 inh: blocks EBNA-1 binding to DNA; EBNA-1 DNA binding, fluorescence polarization; actives 0.34% (n = 300,000); AID 1950; inhibition, % at 14.8 µM; in the data active = inhibition above about 28%
PP1 inh confirm: human PP1 phosphatase inhibition, confirmation; inhibition, % at 6.7 µM; actives 52% (n = 1,900); AID 2358; purified PP1alpha, OMFP substrate fluorescence; shares compounds with PP1 inh;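 active = mean PP1 inhibition above a set limit taken from the earlier primary screen, cut at about 15% in these data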
PP5 inh counter: PP5 phosphatase inhibition, counter-screen for PP1 inhibitors | shares compounds with PP1 inh | purified PP5c, OMFP fluorescence | inhibition, % at 6.7 µM | actives 4% (n = 1,900);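 active = mean PP5 inhibition over triplicate wells above about 9.5% taken from the earlier PP1 screen, limit read from the data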
Hits are given with their value; i = inactive; nt = not tested or not shown. Hits are enriched below; roughly 2.3% of the tested compounds scored in any of these assays.

SMILES	PP1 inh	MsrA inhibitor	bovine MsrA act	PP5 inh	ZTA DNA inh	EBNA-1 inh	PP1 inh confirm	PP5 inh counter
CCc1c(-c2ccccc2Br)ncn1CCc1ccccc1OC	nt	i	nt	nt	nt	nt	nt	nt
CCCC(=O)NC(c1ccc(Cl)cc1)c1ccc2cccnc2c1O (configuration not stated)	23	i	i	i	i	i	20	i
Cc1ccc(-c2nnn(CCOc3cccc(Br)c3)n2)cc1	i	i	i	i	i	i	nt	nt
COc1ccc2cc3c(N)nn(C(=O)Cc4ccc(Cl)cc4)c3nc2c1	21.0	i	i	i	i	i	i	i
O=C(COC(=O)/C=C/c1ccccc1F)Nc1nnc(-c2ccccc2)o1	21	i	i	i	i	i	22	i
CC(C)C(=O)NC(c1cccs1)c1cc([N+](=O)[O-])c2cccnc2c1O (configuration not stated)	26	nt	i	i	i	i	16	i
Nc1ccc2nc(-c3cccc(-c4nc5ccc(N)cc5[nH]4)c3)[nH]c2c1	42.1	4.6	i	i	i	i	i	i
CCN1CCN(S(=O)(=O)c2ccc(Cl)c(C(=O)Nc3ccccc3N3CCCC3)c2)CC1	i	i	i	i	i	i	nt	nt
Cc1ccccc1Nc1c(-c2ccccn2)nc2ccccn12	34.3	i	i	i	i	i	i	i
CN1C(=O)N(C)C(c2cccc([N+](=O)[O-])c2)C2=C1CCCC2=O (configuration not stated)	i	i	i	i	i	i	nt	nt
Cc1cc(N2CCN(CC(C)(C)O)C[C@H]2C)ccc1N1CCN(Cc2ccccc2)[C@@H](C)C1	nt	i	nt	nt	nt	nt	nt	nt
COc1ccc(C)cc1NC(=O)c1cc2c(s1)CCC2	18	i	i	i	i	i	i	i
Nc1c(C(=O)Nc2nc3ccccc3s2)sc2nc(-c3cccs3)ccc12	30.9	nt	i	i	i	i	31.6	i
CC12CC3(C)CC(C)(C1)CC(C(=O)NC(=S)N1CCCC1)(C2)C3	i	i	i	i	i	i	nt	nt
COc1ccccc1NS(=O)(=O)c1ccc(Cl)c(NC(=O)C(C)N2C(=O)c3ccccc3C2=O)c1 (configuration not stated)	i	i	i	i	i	i	nt	nt
Cc1csc(NC(=O)c2cccn2C)n1	i	i	i	i	i	i	nt	nt
O=C(Cc1cccs1)N=Nc1c(O)[nH]c2ccccc12	i	i	i	i	i	i	nt	nt
O=c1c(Cl)c(N/N=C/c2ccc(Br)cc2)cnn1-c1ccccc1	24.1	i	i	i	i	i	21.9	i
N#Cc1c(-c2ccccc2)nc(SCC(=O)N2c3ccccc3Sc3ccccc32)[nH]c1=O	20.7	i	i	i	i	i	17.4	i
O=c1c(-c2ccc(Br)cc2)coc2c(CN3CCCCC3)c(O)ccc12	nt	i	i	nt	nt	nt	nt	nt
NS(=O)(=O)c1ccc(CCNS(=O)(=O)c2ccc(Cl)nc2)cc1	i	i	i	i	i	i	nt	nt
Cc1ccc(C(=O)NC(Cc2cccc(C(F)(F)F)c2)C(=O)O)cc1 (configuration not stated)	nt	i	i	nt	nt	nt	nt	nt
CNc1c2cccc(C)c2nc2c(C(=O)NCCN(C)C)cccc12	nt	i	i	nt	nt	nt	nt	nt
CN1c2ccsc2C(O)=C(C(=S)Nc2ccccc2)S1(=O)=O	i	i	i	i	i	i	nt	nt
COc1ccc(N2CCN(C(=O)CSc3ncnc4scc(-c5ccc(C)cc5)c34)CC2)cc1	26	i	i	i	i	i	19	i
CCN(C(=O)COC(=O)/C=C/c1cccc([N+](=O)[O-])c1)c1ccccc1	i	i	i	i	i	i	nt	nt
OC(c1ccccc1)c1ncc(-c2cccc(F)c2)[nH]1 (configuration not stated)	nt	i	i	nt	nt	nt	nt	nt
O=C(c1nn(-c2ccccc2)c(=O)c2ccccc12)N1CCN(c2ncccn2)CC1	i	i	i	i	i	i	nt	nt
O=C(OCC(=O)N1CCN(C(=O)c2ccco2)CC1)c1cc(-c2ccco2)nc2ccccc12	21.8	nt	i	i	i	i	i	i
O=C(CSc1nc2c(c(=O)n1-c1ccc(Cl)cc1)SCC2)Nc1nccs1	i	i	i	i	i	i	nt	nt

Source: PubChem (The Scripps Research Institute Molecular Screening Center)
